The full data set covers some 7,900 targets. This sample favours those with a hit. About 0.6% of all pairs of compound and target were hits.

Sequence of UniProt Q8NEZ2 (Q8NEZ2 whole entry, looked up): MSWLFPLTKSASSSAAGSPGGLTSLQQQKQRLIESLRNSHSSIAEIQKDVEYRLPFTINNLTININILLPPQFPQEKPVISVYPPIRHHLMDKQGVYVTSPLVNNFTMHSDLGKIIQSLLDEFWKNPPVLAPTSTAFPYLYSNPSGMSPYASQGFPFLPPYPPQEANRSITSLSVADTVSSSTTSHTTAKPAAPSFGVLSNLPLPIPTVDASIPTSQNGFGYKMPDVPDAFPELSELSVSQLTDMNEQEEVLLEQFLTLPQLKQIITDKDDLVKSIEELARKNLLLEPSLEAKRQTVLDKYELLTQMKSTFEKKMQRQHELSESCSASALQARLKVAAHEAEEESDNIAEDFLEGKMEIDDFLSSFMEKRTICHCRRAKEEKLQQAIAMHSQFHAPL
Sequence of UniProt Q9Y385 (Q9Y385 whole entry, looked up): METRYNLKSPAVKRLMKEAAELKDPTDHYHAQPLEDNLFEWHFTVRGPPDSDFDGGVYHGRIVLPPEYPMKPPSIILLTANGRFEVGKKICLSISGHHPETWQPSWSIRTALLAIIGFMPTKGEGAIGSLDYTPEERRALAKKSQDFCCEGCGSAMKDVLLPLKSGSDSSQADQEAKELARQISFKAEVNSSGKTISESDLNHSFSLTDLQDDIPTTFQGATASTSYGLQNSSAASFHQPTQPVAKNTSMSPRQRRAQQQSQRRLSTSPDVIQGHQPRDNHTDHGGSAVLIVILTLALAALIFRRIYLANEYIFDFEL
Sequence of UniProt P12956 (P12956 whole entry, looked up): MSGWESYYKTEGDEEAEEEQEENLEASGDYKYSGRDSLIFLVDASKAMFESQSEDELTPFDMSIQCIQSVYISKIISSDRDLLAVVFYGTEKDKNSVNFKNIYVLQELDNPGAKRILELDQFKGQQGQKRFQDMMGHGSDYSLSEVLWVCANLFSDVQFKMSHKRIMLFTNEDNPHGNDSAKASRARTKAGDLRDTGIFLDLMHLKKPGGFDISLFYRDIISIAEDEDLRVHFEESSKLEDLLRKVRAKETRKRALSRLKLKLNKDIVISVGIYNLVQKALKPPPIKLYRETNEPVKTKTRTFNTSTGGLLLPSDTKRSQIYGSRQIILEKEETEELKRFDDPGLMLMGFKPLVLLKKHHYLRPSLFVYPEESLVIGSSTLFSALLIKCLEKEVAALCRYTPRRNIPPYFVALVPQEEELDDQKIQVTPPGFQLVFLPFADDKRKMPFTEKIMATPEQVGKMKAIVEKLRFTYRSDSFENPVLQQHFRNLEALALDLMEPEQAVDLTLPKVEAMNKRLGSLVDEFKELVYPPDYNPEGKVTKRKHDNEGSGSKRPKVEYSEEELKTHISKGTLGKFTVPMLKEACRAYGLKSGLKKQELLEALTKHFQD
Sequence of UniProt Q7Z7N9 (Q7Z7N9 whole entry, looked up): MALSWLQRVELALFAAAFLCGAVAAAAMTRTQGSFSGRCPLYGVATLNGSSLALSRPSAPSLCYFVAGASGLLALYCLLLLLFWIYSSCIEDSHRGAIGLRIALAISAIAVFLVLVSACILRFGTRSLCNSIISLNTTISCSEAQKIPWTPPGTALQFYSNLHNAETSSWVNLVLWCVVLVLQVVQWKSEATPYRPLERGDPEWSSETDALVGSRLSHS
Sequence of UniProt Q9UBK9 (Q9UBK9 whole entry, looked up): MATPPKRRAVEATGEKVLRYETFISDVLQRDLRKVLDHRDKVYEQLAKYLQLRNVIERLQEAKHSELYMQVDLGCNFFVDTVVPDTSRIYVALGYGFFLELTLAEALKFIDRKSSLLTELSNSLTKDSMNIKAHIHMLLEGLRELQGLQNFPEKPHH
Sequence of UniProt Q5VZI3 (Q5VZI3 whole entry, looked up): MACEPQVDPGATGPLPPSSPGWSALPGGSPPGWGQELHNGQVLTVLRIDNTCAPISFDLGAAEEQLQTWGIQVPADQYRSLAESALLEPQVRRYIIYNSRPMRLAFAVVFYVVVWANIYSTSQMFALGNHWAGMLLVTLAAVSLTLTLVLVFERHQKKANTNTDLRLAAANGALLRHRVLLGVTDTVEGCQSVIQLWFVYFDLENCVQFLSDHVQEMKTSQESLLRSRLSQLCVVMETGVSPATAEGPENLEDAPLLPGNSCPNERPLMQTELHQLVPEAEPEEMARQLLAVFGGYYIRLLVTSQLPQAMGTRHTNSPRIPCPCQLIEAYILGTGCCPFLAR
Sequence of UniProt P30291 (P30291 whole entry, looked up): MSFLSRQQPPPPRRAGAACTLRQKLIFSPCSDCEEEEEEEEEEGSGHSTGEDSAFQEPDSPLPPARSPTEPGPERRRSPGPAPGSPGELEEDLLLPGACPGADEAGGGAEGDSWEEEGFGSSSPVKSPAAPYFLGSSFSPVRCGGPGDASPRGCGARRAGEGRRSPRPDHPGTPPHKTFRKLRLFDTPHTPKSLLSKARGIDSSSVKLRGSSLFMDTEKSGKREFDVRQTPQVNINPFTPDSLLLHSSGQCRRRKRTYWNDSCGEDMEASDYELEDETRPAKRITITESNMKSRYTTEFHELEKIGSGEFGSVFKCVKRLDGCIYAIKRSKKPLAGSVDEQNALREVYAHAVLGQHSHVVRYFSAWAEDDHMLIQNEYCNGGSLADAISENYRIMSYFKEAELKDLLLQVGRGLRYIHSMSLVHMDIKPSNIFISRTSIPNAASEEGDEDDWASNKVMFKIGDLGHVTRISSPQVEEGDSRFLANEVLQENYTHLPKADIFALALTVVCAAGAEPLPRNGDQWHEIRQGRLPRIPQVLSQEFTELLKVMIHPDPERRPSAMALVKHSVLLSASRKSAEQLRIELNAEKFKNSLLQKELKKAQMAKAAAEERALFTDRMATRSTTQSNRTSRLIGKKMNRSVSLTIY
Sequence of UniProt Q9NX01 (Q9NX01 whole entry, looked up): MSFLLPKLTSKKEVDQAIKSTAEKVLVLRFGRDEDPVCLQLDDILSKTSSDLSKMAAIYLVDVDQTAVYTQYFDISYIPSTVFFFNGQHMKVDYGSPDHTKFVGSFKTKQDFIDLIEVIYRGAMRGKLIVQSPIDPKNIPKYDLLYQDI
Sequence of UniProt Q5TAX3 (Q5TAX3 whole entry, looked up): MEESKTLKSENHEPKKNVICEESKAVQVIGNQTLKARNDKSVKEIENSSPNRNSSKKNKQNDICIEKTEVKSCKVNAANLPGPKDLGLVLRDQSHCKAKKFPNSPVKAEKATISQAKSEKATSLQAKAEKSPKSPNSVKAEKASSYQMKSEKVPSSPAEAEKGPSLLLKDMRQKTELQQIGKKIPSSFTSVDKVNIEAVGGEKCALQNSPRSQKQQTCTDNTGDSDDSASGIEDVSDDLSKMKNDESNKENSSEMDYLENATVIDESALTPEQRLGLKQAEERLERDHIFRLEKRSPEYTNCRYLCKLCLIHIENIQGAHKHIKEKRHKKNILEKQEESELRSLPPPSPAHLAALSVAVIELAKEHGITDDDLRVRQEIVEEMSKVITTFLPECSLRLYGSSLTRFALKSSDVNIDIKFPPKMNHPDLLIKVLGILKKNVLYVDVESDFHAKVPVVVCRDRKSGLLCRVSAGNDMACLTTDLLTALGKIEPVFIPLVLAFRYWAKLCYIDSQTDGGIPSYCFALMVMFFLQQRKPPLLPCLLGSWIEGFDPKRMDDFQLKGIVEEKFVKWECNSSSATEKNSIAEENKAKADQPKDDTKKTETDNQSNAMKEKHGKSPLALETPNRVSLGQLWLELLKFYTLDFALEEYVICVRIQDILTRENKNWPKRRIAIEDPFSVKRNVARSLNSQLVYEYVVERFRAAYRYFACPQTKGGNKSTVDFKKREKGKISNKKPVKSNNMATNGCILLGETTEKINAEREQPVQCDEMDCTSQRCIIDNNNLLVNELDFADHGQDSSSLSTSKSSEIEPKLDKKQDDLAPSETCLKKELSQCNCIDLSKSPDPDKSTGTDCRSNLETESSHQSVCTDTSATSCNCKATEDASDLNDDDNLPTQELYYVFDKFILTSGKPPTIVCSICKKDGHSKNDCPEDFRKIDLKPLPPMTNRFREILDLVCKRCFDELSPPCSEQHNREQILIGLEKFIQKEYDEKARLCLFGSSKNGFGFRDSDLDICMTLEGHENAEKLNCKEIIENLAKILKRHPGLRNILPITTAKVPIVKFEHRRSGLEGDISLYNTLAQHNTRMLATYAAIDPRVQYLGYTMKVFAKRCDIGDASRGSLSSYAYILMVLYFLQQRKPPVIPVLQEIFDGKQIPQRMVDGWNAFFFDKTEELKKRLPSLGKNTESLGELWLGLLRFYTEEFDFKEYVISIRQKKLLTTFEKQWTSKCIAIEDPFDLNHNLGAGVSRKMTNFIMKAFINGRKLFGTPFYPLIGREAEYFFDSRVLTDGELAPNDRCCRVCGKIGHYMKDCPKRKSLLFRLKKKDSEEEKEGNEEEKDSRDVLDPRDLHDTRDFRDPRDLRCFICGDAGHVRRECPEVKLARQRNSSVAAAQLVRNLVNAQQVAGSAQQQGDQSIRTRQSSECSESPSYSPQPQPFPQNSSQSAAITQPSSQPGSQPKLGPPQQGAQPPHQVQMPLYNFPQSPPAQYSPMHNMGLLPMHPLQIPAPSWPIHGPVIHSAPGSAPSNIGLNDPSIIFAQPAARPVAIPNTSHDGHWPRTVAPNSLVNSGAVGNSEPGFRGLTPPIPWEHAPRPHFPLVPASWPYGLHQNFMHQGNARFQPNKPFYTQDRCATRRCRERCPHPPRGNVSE
Sequence of UniProt Q9BQB6 (Q9BQB6 whole entry, looked up): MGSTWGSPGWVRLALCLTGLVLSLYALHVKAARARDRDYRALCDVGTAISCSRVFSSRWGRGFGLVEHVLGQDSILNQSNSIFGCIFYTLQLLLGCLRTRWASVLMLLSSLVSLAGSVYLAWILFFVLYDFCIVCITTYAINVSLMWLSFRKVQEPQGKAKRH
Sequence of UniProt O95857 (O95857 whole entry, looked up): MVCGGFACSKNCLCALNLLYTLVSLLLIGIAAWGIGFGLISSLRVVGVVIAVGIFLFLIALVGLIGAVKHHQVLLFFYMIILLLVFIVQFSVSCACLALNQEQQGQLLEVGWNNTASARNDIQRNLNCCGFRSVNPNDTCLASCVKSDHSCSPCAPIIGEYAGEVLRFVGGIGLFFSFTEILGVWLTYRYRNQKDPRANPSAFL
Sequence of UniProt P61960 (P61960 whole entry, looked up): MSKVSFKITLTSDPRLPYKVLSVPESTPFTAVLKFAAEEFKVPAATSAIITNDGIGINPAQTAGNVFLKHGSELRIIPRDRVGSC

Compound in one assay: Cn1cc(-c2ccc3c(c2)CCN3C(=O)Cc2cccc(C(F)(F)F)c2)c2c(N)ncnc21
The assay can be described thus: log2 fold change, soluble protein after heating vs DMSO (PISA); higher = thermal stabilisation; K562 cells, 10 uM, 30 min; active = over 0.2 and 3.5 SD of the protein, either way, in both replicates (recomputed). Summed up:
(§1)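 K562 cells (2×10^6 cells/mL) were treated with 10 μM compound for 30 min, and aliquots were heated for 3 min over 48°C-58°C. Pooled aliquots were extracted in PBS with 0.5% NP-40 at 4°C, and the supernatant after 21,000xg for 90 min was measured by TMTpro 16plex LC-MS/MS with channel sums equalised. Reported thermal stability, relative to control samples and from duplicates, is a log2 fold change.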
For UBIAD1 (UniProt Q9Y5Z9), the log2 fold change is 0.052 (inactive).

TRIM23 (UniProt P36406): the log2 fold change is 0.126 (inactive).

TXNL4B (UniProt Q9NX01): the log2 fold change was 0.007 (inactive).

As to TSPAN13 (UniProt O95857), the log2 fold change was -0.038 (inactive).

Take UNC119B (UniProt A6NIH7): the log2 fold change is 0.428 (inactive).

For TUT4 (UniProt Q5TAX3), the log2 fold change is -0.097 (inactive).

Consider VKORC1 (UniProt Q9BQB6), for which the log2 fold change is 0.105 (inactive).

Turning to WASH2P (UniProt Q6VEQ5), the log2 fold change is -0.008 (inactive).

On to TMEM184C (UniProt Q9NVA4), for which the log2 fold change was 0.15 (inactive).

With VWA3B isoform 6 (UniProt Q502W6), the log2 fold change is 0.045 (inactive).

As to UBE2J1 (UniProt Q9Y385), the log2 fold change is -0.053 (inactive).

Take TMEM268 isoform 3 (UniProt Q5VZI3): the log2 fold change is 0.112 (inactive).

Consider UFM1 isoform 2 (UniProt P61960), for which the log2 fold change was 0.045 (inactive).

For the target TMEM106B (UniProt Q9NUM4), the log2 fold change is 0.083 (inactive).

Turning to UBE2D1 (UniProt P51668), the log2 fold change is 0.036 (inactive).

With VPS37A (UniProt Q8NEZ2), the log2 fold change is 0.048 (inactive).

On to XRCC6 (UniProt P12956), for which the log2 fold change is -0.01 (inactive).

With UBXN10 (UniProt Q96LJ8), the log2 fold change was -0.075 (inactive).

With TXNIP (UniProt Q9H3M7), the log2 fold change was 0.105 (inactive).

Take WEE1 (UniProt P30291): the log2 fold change was -0.043 (inactive).

TRABD (UniProt Q9H4I3): the log2 fold change is 0.145 (inactive).

Consider TMEM164 (UniProt Q5U3C3), for which the log2 fold change is 0.002 (inactive).

In the case of TRIM44 (UniProt Q96DX7), the log2 fold change is 0.002 (inactive).

On to TUBAL3 (UniProt A6NHL2), for which the log2 fold change is 0.005 (inactive).

Take TMEM8A (UniProt Q9HCN3): the log2 fold change is -0.046 (inactive).

Take TRIM4 (UniProt Q9C037): the log2 fold change is 0.042 (inactive).

Consider UXT isoform 2 (UniProt Q9UBK9), for which the log2 fold change was 0.11 (inactive).

Take TMEM9B (UniProt Q9NQ34): the log2 fold change was 0.051 (inactive).

For TMEM219 (UniProt Q86XT9), the log2 fold change was 0.092 (inactive).

Consider VPS35L (UniProt Q7Z3J2), for which the log2 fold change is -0.152 (inactive).

With VPS13B (UniProt Q7Z7G8), the log2 fold change is 0.005 (inactive).

With TMEM179B (UniProt Q7Z7N9), the log2 fold change is 0.154 (inactive).

Regarding XIAP (UniProt P98170), the log2 fold change is 0.029 (inactive).

For VPS51 (UniProt Q9UID3), the log2 fold change was -0.075 (inactive).

Compound in the next assay: Cn1cc(-c2ccc3nnc(C(F)(F)c4ccc5ncccc5c4)n3n2)cn1
The assay is described as above. The method in brief:
as §1
For UBIAD1 (UniProt Q9Y5Z9), the log2 fold change was 0.006 (inactive).

As to TMEM41A (UniProt Q96HV5), the log2 fold change is 0.082 (inactive).

With TRIM23 (UniProt P36406), the log2 fold change was 0.002 (inactive).

Consider TXNL4B (UniProt Q9NX01), for which the log2 fold change is 0.028 (inactive).

Consider TSPAN13 (UniProt O95857), for which the log2 fold change is 0.095 (inactive).

Regarding UNC119B (UniProt A6NIH7), the log2 fold change was -0.089 (inactive).

As to TUT4 (UniProt Q5TAX3), the log2 fold change was -0.066 (inactive).

With VKORC1 (UniProt Q9BQB6), the log2 fold change was 0.081 (inactive).

Regarding WASH2P (UniProt Q6VEQ5), the log2 fold change is 0.011 (inactive).

Consider TMEM184C (UniProt Q9NVA4), for which the log2 fold change is -0.092 (inactive).

On to VWA3B isoform 6 (UniProt Q502W6), for which the log2 fold change was 0.003 (inactive).

As to UBE2J1 (UniProt Q9Y385), the log2 fold change was 0.003 (inactive).

On to TMEM268 isoform 3 (UniProt Q5VZI3), for which the log2 fold change was 0.014 (inactive).

As to UBE2D1 (UniProt P51668), the log2 fold change was -0.075 (inactive).

On to VPS37A (UniProt Q8NEZ2), for which the log2 fold change was 0.014 (inactive).

Turning to XRCC6 (UniProt P12956), the log2 fold change was 0.018 (inactive).

As to UBXN10 (UniProt Q96LJ8), the log2 fold change is 0.021 (inactive).

With TXNIP (UniProt Q9H3M7), the log2 fold change is -0.105 (inactive).

WEE1 (UniProt P30291): the log2 fold change was -0.037 (inactive).

Consider TRABD (UniProt Q9H4I3), for which the log2 fold change is -0.013 (inactive).

As for TRIM44 (UniProt Q96DX7), the log2 fold change is 0.051 (inactive).

TUBAL3 (UniProt A6NHL2): the log2 fold change was -0.095 (inactive).

Turning to TMEM8A (UniProt Q9HCN3), the log2 fold change was 0 (inactive).

In the case of TRIM4 (UniProt Q9C037), the log2 fold change is -0.138 (inactive).

Regarding UXT isoform 2 (UniProt Q9UBK9), the log2 fold change was 0.026 (inactive).

On to TMEM9B (UniProt Q9NQ34), for which the log2 fold change was 0.164 (inactive).

As to VPS35L (UniProt Q7Z3J2), the log2 fold change is 0.009 (inactive).

Consider VPS13B (UniProt Q7Z7G8), for which the log2 fold change was 0.029 (inactive).

For the target TMEM179B (UniProt Q7Z7N9), the log2 fold change was 0.019 (inactive).

As to VPS51 (UniProt Q9UID3), the log2 fold change is -0.008 (inactive).

Compound in the next assay: Cn1cncc1[C@@](N)(c1ccc(Cl)cc1)c1ccc2c(c1)c(-c1cccc(Cl)c1)cc(=O)n2C [tipifarnib]
Described as above. Summed up: as §1
On to UBIAD1 (UniProt Q9Y5Z9), for which the log2 fold change is 0.003 (inactive).

Turning to TMEM41A (UniProt Q96HV5), the log2 fold change is 0.026 (inactive).

For TXNL4B (UniProt Q9NX01), the log2 fold change was 0.008 (inactive).

On to TSPAN13 (UniProt O95857), for which the log2 fold change was -0.008 (inactive).

In the case of UNC119B (UniProt A6NIH7), the log2 fold change was -0.143 (inactive).

Take TUT4 (UniProt Q5TAX3): the log2 fold change is -0.049 (inactive).

VKORC1 (UniProt Q9BQB6): the log2 fold change was 0 (inactive).

Consider UBAP2L (UniProt F8W726), for which the log2 fold change was 0.245 (inactive).

As to WASH2P (UniProt Q6VEQ5), the log2 fold change is 0.043 (inactive).

As for VWA3B isoform 6 (UniProt Q502W6), the log2 fold change is 0.047 (inactive).

In the case of UBE2J1 (UniProt Q9Y385), the log2 fold change was -0.056 (inactive).

Take TMEM268 isoform 3 (UniProt Q5VZI3): the log2 fold change is 0.003 (inactive).

For UFM1 isoform 2 (UniProt P61960), the log2 fold change is -0.016 (inactive).

TMEM106B (UniProt Q9NUM4): the log2 fold change is 0.029 (inactive).

For the target UBE2D1 (UniProt P51668), the log2 fold change is -0.089 (inactive).

As to VPS37A (UniProt Q8NEZ2), the log2 fold change was -0.112 (inactive).

As to XRCC6 (UniProt P12956), the log2 fold change was -0.104 (inactive).

On to UBXN10 (UniProt Q96LJ8), for which the log2 fold change is 0.01 (inactive).

Take TXNIP (UniProt Q9H3M7): the log2 fold change was 0.199 (inactive).

Turning to WEE1 (UniProt P30291), the log2 fold change is -0.037 (inactive).

In the case of TRABD (UniProt Q9H4I3), the log2 fold change was 0.012 (inactive).

As for TMEM164 (UniProt Q5U3C3), the log2 fold change was 0.059 (inactive).

On to TRIM44 (UniProt Q96DX7), for which the log2 fold change is -0.041 (inactive).

Regarding TUBAL3 (UniProt A6NHL2), the log2 fold change is -0.097 (inactive).

With TMEM8A (UniProt Q9HCN3), the log2 fold change is 0.047 (inactive).

Regarding TRIM4 (UniProt Q9C037), the log2 fold change was -0.014 (inactive).

Regarding UXT isoform 2 (UniProt Q9UBK9), the log2 fold change is -0.144 (inactive).

TMEM9B (UniProt Q9NQ34): the log2 fold change is -0.108 (inactive).

In the case of TMEM219 (UniProt Q86XT9), the log2 fold change is 0.063 (inactive).

Consider VPS35L (UniProt Q7Z3J2), for which the log2 fold change was -0.002 (inactive).

Take VPS13B (UniProt Q7Z7G8): the log2 fold change was 0.037 (inactive).

For the target TMEM179B (UniProt Q7Z7N9), the log2 fold change was 0.167 (inactive).

Regarding XIAP (UniProt P98170), the log2 fold change was -0.078 (inactive).

For VPS51 (UniProt Q9UID3), the log2 fold change was -0.095 (inactive).

The values above are taken from the supplement of paper PMC10849652.
